Experimental data published in PubChem BioAssay.
Results filed as inconclusive are left out. Activity calls are given as the source filed them.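 Rule for the calls, unless noted: active = RAM network inhibition above 8.4% in each of two replicates, 3 SD over the compound average; inconclusive = above 8.4% inhibition in only one replicate; inactive = 8.4% inhibition or less in each replicate.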

Tests used:
[1] = reducers of endogenous Her2 protein level, primary screen, SKBR3 breast tumor cells, AlphaScreen, ATP viability (AID 461;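 active = Her2 level under about 52% in both replicate screens, with viability over 70% of control, limit read from the data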;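 for Her2 level: lower value means less Her2 protein in the cells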;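 for viability: percent of carrier control wells set as 100% viability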); details: 18-24 h, measured here: SKBR3 viability, ATP luminescence, at 10 µM
[2] = target: Receptor tyrosine-protein kinase erbB-2 (Homo sapiens) (UniProt P04626); experiment: as above; details: 18-24 h, at 10 µM, stronger effect = lower value
[3] = SK-BR-3 cell growth inhibitors, pilot screen, 24 h, human (AID 572;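 active = viability at or below 10% of carrier control in both of two separate runs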;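 note: compound exposure lasted between 18 and 24 h rather than exactly 24 h; 100% = carrier-treated control wells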); details: SK-BR-3 viability, CellTiter-Glo luminescence, at 10 µM, stronger effect = lower value
[4] = HUVEC growth inhibition – cell-based, human, primary screen (AID 575;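 active = viability at or below 30% in both replicate assays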;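 note: 100% = median of untreated cell wells with 0.1% DMSO on each plate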); details: HUVEC proliferation, CellTiter-Glo luminescence, 72 h; at 10 µM; stronger effect = lower value
[5] = growth inhibitors of H69AR lung tumor, primary screen, human, duplicate replicates (AID 580;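 active = viability at or under a set limit in both replicates, limit being median viability minus 3 SD, cut at about 48% in these data, passing the limit was not always enough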;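 note: 100% = mean luminescence of untreated wells and 0% = no signal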); details: H69AR lung tumor cells viability, ATP luminescence, 72 h; at 10 µM; stronger effect = lower value
[6] = reversal of MRP1-mediated doxorubicin resistance, pilot screen, H69AR cells, doxorubicin co-treatment (AID 601;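 active = viability loss from added drug above about 55%, and viability with drug at most 40%, in both replicates, limit read from the data, passing the limit was not always enough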); details: CellTiter-Glo, 72 h, at 10 µM; for differential viability (reversal): stronger effect = higher value
[7] = 384-well plate pilot, post-Golgi transport modulator project, inhibition of yeast transport mutant growth (AID 636; in the data active = inhibition above about 31%); details: absorbance 615 nm, about 18 h, stronger effect = higher value
[8] = growth suppression of yeast trafficking mutant, preliminary HTS, modulators of trafficking downstream of Golgi apparatus project, 1536-format plate, OD 615 nm (AID 637; in the data active = inhibition above about 30%); details: yeast transport mutant growth, absorbance 615 nm, 18 h; stronger effect = higher value
[9] = OD615 S. cerevisiae growth inhibition, permissive medium, pilot counter-assay, permissive growth control for S. cerevisiae lifespan shortening project (AID 705;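 active = growth inhibition above 25% in both replicates, a cutoff set 3 SD above the mean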); details: OD615, 24 h, at 10 µM, stronger effect = higher value
[10] = Restrictive medium S. cerevisiae growth inhibition, OD615, pilot screen of yeast lifespan reduction project, restrictive growth control (AID 706;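 active = growth inhibition above a set limit, 3 SD over mean compound inhibition, in both replicates, cut at about 43% in these data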;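 note: modified DeaD lifespan yeast strain shifted to restrictive glucose medium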); details: OD615, 48 h, at 10 µM, stronger effect = higher value
[11] = viability gain of MRP-1-high H69AR cells under doxorubicin, pilot screen, MRP-1 activator project, CellTiter-Glo, duplicate (AID 807;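 active = viability increase at or above a cutoff of the median across tested compounds plus 3 SD, cut at about 8.5% in these data, passing the limit was not always enough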;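 note: compound pretreatment 18-22 h then 72 h combined with doxorubicin; 0% = doxorubicin alone and 100% = vehicle without doxorubicin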); details: H69AR viability with doxorubicin, CellTiter-Glo luminescence; at 10 µM; stronger effect = higher value
[12] = growth suppression of beta-catenin knockout HCT116, pilot screen, human colon tumor cells (AID 823;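 active = cell viability at or below a set limit in both duplicate runs, the limit being the all-compound median minus 4 SD, cut at about 23% in these data, passing the limit was not always enough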;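 note: 0% = wells killed by 20 µM Hyamine and 100% = untreated DMSO cell wells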); details: CellTiter-Glo, 60 h, at 10 µM, stronger effect = lower value
[13] = growth suppression of PTEN-deleted HCT116, pilot screen, cell-based, HCT116 clonal line, CellTiter-Glo (AID 824;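 active = viability at or below 27.92% in each of two runs, the all-compound median minus 4 SD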;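 note: 0% = 20 µM Hyamine control and 100% = vehicle cell control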); details: 60 h, at 10 µM, stronger effect = lower value
[14] = inhibitors of the yeast RAM network, pilot screen, dse1pr::URA3 reporter, 5-FOA selection (AID 869;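 active = inhibition over a set limit, the all-compound mean plus 3 SD, in both replicate runs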;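 note: 0% = DMSO wells with no growth and 100% = 10 µM 1-NA-PP1 with full growth; RAM network block rescues cells from 5-FOA so hits raise OD615 growth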); details: S. cerevisiae dse1pr::URA3 5-FOA growth, OD615, 2 d; at 10 µM; stronger effect = higher value; strain carries analog-sensitive mutant Cbk1 kinase
[15] = RAM signaling pathway blockade in yeast – S. cerevisiae, Pdr1DBD-CYC8 efflux-inhibited sensitized strain, primary screen (AID 1298);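 note: 0% = DMSO untreated cells without growth and 100% = 10 µM 1-NA-PP1 full growth; higher means more yeast growth rescued from 5-FOA killing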; details: S. cerevisiae cbk1-as DSE1-URA3 strain, 5-FOA growth OD615, 2 d; at 50 µM; stronger effect = higher value
[16] = H69AR cells + 2 uM doxorubicin, measured here: viability with 2 uM doxorubicin, stronger effect = lower value
[17] = H69AR cells, compound alone cytotoxicity

Receptor tyrosine-protein kinase erbB-2 (Homo sapiens), sequence (P04626 whole entry, looked up): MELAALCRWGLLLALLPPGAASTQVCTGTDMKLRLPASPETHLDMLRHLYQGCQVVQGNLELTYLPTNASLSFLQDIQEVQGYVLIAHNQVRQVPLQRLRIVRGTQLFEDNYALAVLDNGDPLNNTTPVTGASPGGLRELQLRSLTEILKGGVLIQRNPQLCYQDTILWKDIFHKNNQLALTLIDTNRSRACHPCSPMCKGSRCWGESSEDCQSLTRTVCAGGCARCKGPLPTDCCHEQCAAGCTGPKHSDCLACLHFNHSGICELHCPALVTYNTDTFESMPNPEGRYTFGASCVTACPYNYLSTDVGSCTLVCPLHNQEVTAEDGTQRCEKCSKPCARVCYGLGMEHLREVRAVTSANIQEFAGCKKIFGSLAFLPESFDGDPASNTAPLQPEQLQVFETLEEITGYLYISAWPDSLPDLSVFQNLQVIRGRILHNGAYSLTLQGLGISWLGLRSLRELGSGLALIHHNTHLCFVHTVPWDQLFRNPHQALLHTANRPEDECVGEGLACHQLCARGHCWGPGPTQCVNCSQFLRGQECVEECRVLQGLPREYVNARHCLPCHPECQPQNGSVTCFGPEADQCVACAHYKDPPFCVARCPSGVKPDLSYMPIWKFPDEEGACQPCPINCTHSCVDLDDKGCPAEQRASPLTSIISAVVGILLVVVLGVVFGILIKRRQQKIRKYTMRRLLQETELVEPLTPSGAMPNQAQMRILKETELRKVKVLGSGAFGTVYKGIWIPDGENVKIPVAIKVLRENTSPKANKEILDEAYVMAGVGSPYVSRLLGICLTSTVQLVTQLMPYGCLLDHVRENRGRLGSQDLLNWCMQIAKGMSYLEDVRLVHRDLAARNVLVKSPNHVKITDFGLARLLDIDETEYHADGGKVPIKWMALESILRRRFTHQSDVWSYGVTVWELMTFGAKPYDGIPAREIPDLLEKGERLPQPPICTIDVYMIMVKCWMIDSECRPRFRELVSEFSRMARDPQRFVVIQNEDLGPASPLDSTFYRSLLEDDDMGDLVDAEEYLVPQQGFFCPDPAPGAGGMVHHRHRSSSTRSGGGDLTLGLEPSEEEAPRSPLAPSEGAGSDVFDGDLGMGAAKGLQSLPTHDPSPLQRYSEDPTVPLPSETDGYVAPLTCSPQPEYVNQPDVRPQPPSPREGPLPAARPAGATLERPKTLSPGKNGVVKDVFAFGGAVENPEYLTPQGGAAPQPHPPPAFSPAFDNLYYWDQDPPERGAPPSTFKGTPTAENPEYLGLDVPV

SMILES	viability [1]	Her2 level [2]	viability [3]	viability [4]	viability [5]	differential viability (reversal) ([6]; H69AR cells + 2 uM doxorubicin)	viability [6, 16]	viability [6, 17]	inhibition [7]	inhibition [8]	growth inhibition [9]	growth inhibition [10]	viability increase [11]	viability [12]	viability [13]	inhibition [14]	RAM network inhibition [15]
O=C(CCn1c(=O)oc2ccccc21)NCc1ccco1	106%	115% (inactive)	106% (inactive)	89.9% (inactive)	91% (inactive)	10% (inactive)	81%	91%	-3.47% (inactive)	-5.17% (inactive)	-2.37% (inactive)	-2.52% (inactive)	-1.66% (inactive)	102% (inactive)	99.4% (inactive)	2.08% (inactive)	2.93% (inactive)
CC1C(=O)C(C)C(c2cccs2)NC1c1cccs1 (stereo not drawn)	83%	100% (inactive)	83% (inactive)	101% (inactive)	104% (inactive)	3.58% (inactive)	100%	104%	1.73% (inactive)	2.42% (inactive)	-1.82% (inactive)	-0.61% (inactive)	0.03% (inactive)	87.3% (inactive)	91% (inactive)	0.78% (inactive)	1.45% (inactive)
CC(C)c1nnc(NC(=O)C2CCCCC2)s1	98.5%	97% (inactive)	98.5% (inactive)	96.5% (inactive)	99.5% (inactive)	5.75% (inactive)	93.8%	99.5%	-4.13% (inactive)	0.83% (inactive)	-3.55% (inactive)	0.755% (inactive)	-0.65% (inactive)	99.7% (inactive)	97.1% (inactive)	-0.59% (inactive)	-2.03% (inactive)
COC(=O)Cc1cc(=O)[nH]c(Nc2nc3ccccc3o2)n1	104%	99.5% (inactive)	104% (inactive)	74.6% (inactive)	78.3% (inactive)	8.41% (inactive)	69.8%	78.3%	-1.03% (inactive)	-3.33% (inactive)	3.62% (inactive)	1.2% (inactive)	-2.4% (inactive)	102% (inactive)	97.9% (inactive)	1.03% (inactive)	5.31% (inactive)
COc1cccc(-n2c(SCC(=O)N3CCCC3)nc3c([nH]c4ccccc43)c2=O)c1	83%	80.5% (inactive)	83% (inactive)	74.5% (inactive)	76.1% (inactive)	-1.79% (inactive)	77.9%	76.1%	-5.2% (inactive)	-1.83% (inactive)	-8.48% (inactive)	-21.2% (inactive)	-6.23% (inactive)	90.3% (inactive)	85.7% (inactive)	1.42% (inactive)	7.87% (inactive)
Cn1c(C(=O)NCC2CCCO2)cc2c(=O)n(C)c3ccccc3c21 (stereo not drawn)	95%	89% (inactive)	95% (inactive)	84.8% (inactive)	83.6% (inactive)	8.52% (inactive)	75.1%	83.6%	-2.31% (inactive)	2.17% (inactive)	-6.67% (inactive)	12.4% (inactive)	-4.43% (inactive)	92.9% (inactive)	90.7% (inactive)	2.33% (inactive)	0.71% (inactive)
COCCNC(=O)CN(C)S(=O)(=O)c1ccc(Br)cc1	113%	98% (inactive)	113% (inactive)	97.5% (inactive)	104% (inactive)	5.54% (inactive)	98.2%	104%	-6.27% (inactive)	-3.23% (inactive)	-11.6% (inactive)	-5.76% (inactive)	-2.09% (inactive)	98.7% (inactive)	98.4% (inactive)	0.87% (inactive)	3.01% (inactive)
COC(=O)Cn1c(=O)c2c(nc3n2CC(C)CN3c2ccc(C)c(C)c2)n(C)c1=O (stereo not drawn)	90.5%	89% (inactive)	90.5% (inactive)	93.2% (inactive)	85.5% (inactive)	15.8% (inactive)	69.7%	85.5%	-9.47% (inactive)	-3.5% (inactive)	-5.87% (inactive)	0.135% (inactive)	-0.75% (inactive)	97.9% (inactive)	91.1% (inactive)	1.25% (inactive)	4.14% (inactive)
CC(=O)Nc1ccc(S(=O)(=O)N2CCN(C(=O)CCC3CCCC3)CC2)cc1	84%	98.5% (inactive)	84% (inactive)	99% (inactive)	92.9% (inactive)	-9.75% (inactive)	103%	92.9%	-1.2% (inactive)	-4.35% (inactive)	0.295% (inactive)	-1.04% (inactive)	-2.79% (inactive)	78.7% (inactive)	81.8% (inactive)	0.505% (inactive)	2.16% (inactive)
